Test results from PubChem BioAssay AID1903 (Southern Research Specialized Biocontainment Screening …, 2009).
About 1,200 (0.39%) of roughly 310,000 compounds were called active. No rule for the calls is given here. Only a sample is shown. Entries with a potency or affinity are not part of this list.

Target: Large T antigen (Simian virus 40) (UniProt P03070)
Assay: TAg ATPase/helicase activity blockers – biochemical (AID 1903)
Conditions: SV40 large T antigen ATPase/helicase inhibition assay; at 20 µM; hits give high values

Chain of Large T antigen (Simian virus 40) (P03070 whole entry, looked up): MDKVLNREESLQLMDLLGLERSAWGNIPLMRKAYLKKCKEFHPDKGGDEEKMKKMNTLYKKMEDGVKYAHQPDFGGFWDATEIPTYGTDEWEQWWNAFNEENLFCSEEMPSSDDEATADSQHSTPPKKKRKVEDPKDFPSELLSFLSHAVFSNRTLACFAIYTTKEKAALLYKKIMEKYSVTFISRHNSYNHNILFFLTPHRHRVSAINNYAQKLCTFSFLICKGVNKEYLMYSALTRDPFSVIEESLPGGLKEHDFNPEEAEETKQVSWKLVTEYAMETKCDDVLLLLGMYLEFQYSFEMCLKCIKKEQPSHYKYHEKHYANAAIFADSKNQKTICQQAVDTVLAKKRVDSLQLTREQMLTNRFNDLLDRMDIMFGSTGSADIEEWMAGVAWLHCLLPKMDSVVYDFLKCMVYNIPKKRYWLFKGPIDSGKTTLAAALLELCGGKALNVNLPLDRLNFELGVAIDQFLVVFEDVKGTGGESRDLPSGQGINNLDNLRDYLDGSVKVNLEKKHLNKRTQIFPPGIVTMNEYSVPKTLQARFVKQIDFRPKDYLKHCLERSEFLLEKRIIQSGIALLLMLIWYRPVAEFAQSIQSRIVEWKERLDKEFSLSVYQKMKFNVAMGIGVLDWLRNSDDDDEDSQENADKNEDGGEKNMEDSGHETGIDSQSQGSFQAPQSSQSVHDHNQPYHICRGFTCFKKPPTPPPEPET

inhibition, inactive:
COc1ccccc1CNC(=O)C(CC(C)C)NC(=O)C1CCC(C)CC1 (configuration not stated) 12.9%
COc1ccc(/C=N/NC(=O)Cc2csc(Nc3cccc(C(F)(F)F)c3)n2)c(OC)c1 4.64%
O=C(O)C1Nc2c(C(F)(F)F)ccc(Cl)c2C2C=CCC12 (configuration not stated) 17.1%
CCOC(=O)C1Nc2ccc(Br)cc2C2C=CCC12 (configuration not stated) 7%
O=C(O)C1Nc2c(C(=O)N3CCOCC3)cccc2C2C=CCC12 (configuration not stated) 34.2%
CCOC(=O)C1Nc2c(F)cc(C)cc2C2C=CCC12 (configuration not stated) 26%
CCNc1ccc(C(=O)OCC)cc1NC(=O)c1cccc(S(=O)(=O)N(C)c2ccccc2)c1 -1.52%
CC1CN(CCOCCSc2ccccc2)CC(C)O1 (configuration not stated) -2.63%
COC(=O)CNc1cc(S(=O)(=O)N2CCCCC2)ccc1Oc1cccc(C)c1 5.08%
COc1ccc(Cn2c(-c3ccc(OC)cc3)nc3c(c(=O)c4ccccc4n3C)c2=O)cc1 4.69%
Cc1csc2c(NCCCN3CCOCC3)ncnc12 5.93%
c1ccc2c(NCCCN3CCOCC3)c3ccccc3nc2c1 3.76%
CCCc1nc2ccccc2c(=O)n1/N=C/c1ccc(O)cc1 6.26%
COc1ccc(/C=N/n2c(COc3ccccc3)n[nH]c2=S)cc1OC 32.6%
CCOc1cc(/C=N/n2c(COc3ccccc3)n[nH]c2=S)ccc1O 19.9%
O=c1c2ccccc2nc(COc2ccccc2)n1/N=C/c1ccc(O)cc1O 5.35%
CCCc1nc2ccccc2c(=O)n1/N=C/c1ccccc1O -9.27%
O=C(O)COc1ccc(/C=N/n2c(COc3ccccc3)nc3ccccc3c2=O)cc1 1.95%
O=C1COc2ccc(C(=O)COC(=O)c3cc(S(=O)(=O)NCc4ccccc4)ccc3O)cc2N1 13%
Cc1cc(Cl)ccc1NC(=O)CN1C(=O)NC2(CCCc3ccccc32)C1=O (configuration not stated) 25.2%
CCOC(=O)CN1C(=O)SC(CC(=O)Nc2nccs2)C1=O (configuration not stated) 2.87%
O=C(COC(=O)Cc1ccccc1F)NNC(=O)c1ccc([N+](=O)[O-])cc1 22.7%
FC(F)Oc1ccc(-n2cc(-c3ccccc3)[n+]3c2CCCCC3)cc1 10.7%
COc1ccccc1NC(=S)N1CCN(c2cccc(C)c2C)CC1 -4.85%
COc1ccccc1NS(=O)(=O)c1ccc(O)cc1 7.04%
O=C(O)CN1C(=O)S/C(=C\c2cccnc2)C1=O 16.2%
O=C(CCc1nnc(-c2ccsc2)o1)NCc1ccccc1OC(F)(F)F 3.5%
CN(C)S(=O)(=O)c1ccc(NC(=O)c2ccccn2)cc1 -5.42%
O=C(NCc1ccco1)C1CC(=O)N(c2ccc(Cl)cc2)C1 (configuration not stated) -4.21%
O=C(NCc1ccco1)C1CC(=O)N(c2ccc(F)cc2)C1 (configuration not stated) 9.04%
[O-][n+]1ccccc1/C=C/c1ccccc1 7.12%
[O-][n+]1ccccc1SCc1ccccc1 10.4%
COc1ccc(NC(=O)C2CCN(S(=O)(=O)c3cccc4nonc34)CC2)c(OC)c1 10.9%
CC1CCN(CCCCOc2ccc([N+](=O)[O-])cc2)CC1 20.7%
O=C(CN1CCCN(Cc2ccc(F)cc2)S1(=O)=O)NC1CCCC1 1.85%
Cc1ccc(NC(=O)NC2CCCCCCC2)cc1 3.82%
O=C(Nc1ccc(Cl)cc1)NC1CCCCC1 0.423%
O=C(c1ccc2c(c1)OCO2)N1CCC2(CC1)Oc1ccc(Cl)cc1C(=O)C21CC(c2cccnc2)=NO1 (configuration not stated) 6.56%
O=C(CCn1c(=O)oc2ccccc21)Nc1cccc(Cl)c1 6.5%
O=C(CCn1c(=O)oc2cc(Cl)ccc21)Nc1ccc(N2CCOCC2)cc1 12.7%
CCCCN(C(=O)c1ccc(S(=O)(=O)N2CCCC2)cc1)C1CCS(=O)(=O)C1 (configuration not stated) 2.38%
O=C(COc1ccc(Br)cc1)NNC(=S)NCc1ccccc1 15%
COC(=O)/C(C#N)=C1/C=Cc2ccccc2N1 9.95%
O=S1c2ccccc2Nc2ccccc21 8.27%
OC[C@H]1OC(O)[C@@H](O)[C@@H](O)[C@@H]1O (some centres not stated) 12.2%
O=C(CSc1ccccc1C(=O)O)NC12CC3CC(CC(C3)C1)C2 7.17%
O=C(Cn1nc(C(=O)O)c2ccccc2c1=O)NC12CC3CC(CC(C3)C1)C2 3.68%
N#Cc1ccsc1NC(=O)CN1CCN(S(=O)(=O)c2ccc3ccccc3c2)CC1 -5.22%
O=C(CCc1c[nH]c2ccccc12)NC(Cc1c[nH]c2ccccc12)C(=O)O (configuration not stated) 11.4%
CNC(=O)c1ccccc1Sc1ccccc1CO 10.3%
NNC(=O)c1ccccc1CO 3.38%
O=[N+]([O-])c1cccc(/C=N/N2CCN(c3ccccn3)CC2)c1 15.9%
COc1ccccc1CNC(=O)c1ccccc1C(=O)NC(CC(C)C)C(=O)NCc1ccccc1OC (configuration not stated) 14%
CCCNC(=O)CCCCn1c(=S)[nH]c2c([nH]c3ccc(OC)cc32)c1=O 10.7%
CCCCNC(=O)CCCCn1c(=S)[nH]c2c([nH]c3ccc(OC)cc32)c1=O 9.54%
COc1ccc2[nH]c3c(=O)n(CCCCC(=O)NCCC(C)C)c(=S)[nH]c3c2c1 9.9%
COc1ccc2[nH]c3c(=O)n(CCCCCC(=O)NCCC(C)C)c(=S)[nH]c3c2c1 5.88%
CCc1nc2oc3ccccc3c(=O)c2c(=O)n1Cc1ccccc1 2.01%
Cn1ccnc1SCC(=O)c1cccc(Br)c1 23.2%
Cc1cc(C)c(NC(=O)COC(=O)CSc2ccc(Br)cc2C)c(C)c1 -2.91%
O=C(O)c1ccc(O)c(O)c1 8.73%
CC(=O)c1ccc(O)c(CO)c1 8.31%
